Data published in the supplement of paper PMC11006884.
About 6,500 targets were measured; listed, in parts, are those with a hit and a random draw of the rest. About 2% of all pairs of compound and target were hits.

compound: COC(=O)C#Cc1ccccc1 [methyl 3-phenylpropiolate]; test: log2 ratio of iodoacetamide-alkyne labeling of the cysteine site, DMSO over compound (competition); higher = stronger covalent engagement of the cysteine by the compound, active = 1 or more; conditions: 500 µM; treatment time 1 h; system: HEK293T cell lysate
Summary of the method: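 The log2 competition ratio per cysteine is defined as mean reporter intensity in control channels over mean reporter intensity in compound channels. Lysate from HEK293T cells (2 mg/mL) received electrophile (500 µM) or vehicle for 1 h at ambient temperature, followed by iodoacetamide alkyne for 1 h. Samples were clicked to sCIP-TMT reagents, pooled, trypsin-digested overnight at 37 °C, streptavidin-enriched, acid-eluted and run on Orbitrap Eclipse LC-MS/MS with FAIMS, with quantification in FragPipe. Three replicates with duplicate channels were used, and any cysteine quantified in only one replicate was excluded.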

log2 ratio of iodoacetamide-alkyne labeling, active:
CAMSAP1 C1379 (UniProt Q5T5Y3) 1.45, C15orf39 C367 (UniProt Q6ZRI6) 1.32, AKAP1 C376 (UniProt Q92667) 1.15, UniProt Q7Z2T5_C239 1.28, ISCA2 C144 (UniProt Q86U28) 1.59, FAM122B C155 (UniProt Q7Z309) 1.05, ACO2 C385 (UniProt Q99798) 1.66

log2 ratio of iodoacetamide-alkyne labeling, inactive:
ZNF428 C93 (UniProt Q96B54) 0.191, SECISBP2 C719 (UniProt Q96T21) -0.258, ZNF428 C114 (UniProt Q96B54) 0.0848, UniProt Q9BSH4_C112 -0.152, CISD2 C92 (UniProt Q8N5K1) 0.0262, ANKHD1 C777 (UniProt Q8IWZ3) 0.251, STRBP C40 (UniProt Q96SI9) 0.168, NKAP C349 (UniProt Q8N5F7) 0.496, TBRG4 C335 (UniProt Q969Z0) 0.436, KHSRP C296 (UniProt Q92945) 0.00483, ZFR C974 (UniProt Q96KR1) 0.302, EP400 C162 (UniProt Q96L91) 0.339, UniProt Q8NFC6_C686 0.47, TRUB1 C269 (UniProt Q8WWH5) 0.163, PNKP C516 (UniProt Q96T60) 0.166, WDFY1 C287 (UniProt Q8IWB7) 0.127, GATAD2B C423 (UniProt Q8WXI9) 0.12, ISOC2 C84 (UniProt Q96AB3) 0.179, VPS13B C2907 (UniProt Q7Z7G8) 0.889, MAP1S C841 (UniProt Q66K74) 0.464, NCAPG C202 (UniProt Q9BPX3) 0.0426, UniProt Q96L50_C246 0.109, EXOC6 C28 (UniProt Q8TAG9) 0.489, FBXO30 C317 (UniProt Q8TB52) 0.564, UniProt Q7Z5K2_C94 0.262, WRNIP1 C39 (UniProt Q96S55) -0.0706, UniProt Q8N1G2_C794 0.107, RPL36AL C72 (UniProt Q969Q0) 0.0561
